Among the data in PubChem BioAssay (EPA / NIEHS) are outcome and AC50 values, retold here.

Assay [1] in a line: BSK_4H_SRB: Viability Assessment in the BioMAP Diversity Plus: 4H Assay (AID 2283027).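 For AC50: curves fitted both ways versus DMSO so AC50 may be loss or gain.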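 Note: cells exposed to compound for 24 h before staining.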 Conditions: primary human endothelial cells (HUVEC). In short, it runs like this: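 HUVEC, 24 h post-dose; 10% TCA fix, 0.1% SRB stain, A560 nm. Total protein = overt cytotoxicity, parallel to biomarker read. Bidirectional fit vs DMSO baseline.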
Assay [2] is described as follows: BSK_BE3C_SRB: Viability Assessment in the BioMAP Diversity Plus: BE3C Assay (AID 2283028).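 For AC50: fitted both ways so AC50 may mark signal gain or loss versus DMSO.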 Conditions: primary human bronchial epithelial cells. Summed up:
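Primary human bronchial epithelium; chemical dosing, 24 h; 10% TCA fix, 0.1% SRB stain, A560; bidirectional fit vs DMSO baseline.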

Read-out in assay [3]: Thrombomodulin, THBD (gene 7056)
The experiment in a line: BSK_3C_Thrombomodulin: BioMAP Diversity Plus: 3C Assay for Thrombomodulin Biomarker Activity (AID 2283029). Conditions: primary human endothelial cells (HUVEC); actives raise or lower the signal. In short, it runs like this: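 Endothelial cells from umbilical vein are dosed with test chemical and incubated 24 h. Thrombomodulin is then quantified by ELISA, with DMSO serving as negative control and activity baseline.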

Read-out in assay [4]: Urokinase-type plasminogen activator receptor (uPAR), PLAUR (gene 5329)
Nature of the assay: BSK_4H_uPAR: BioMAP Diversity Plus: 4H Assay for Urokinase-type plasminogen activator receptor (uPAR) Biomarker Activity (AID 2283030). As to conditions: primary human endothelial cells (HUVEC); actives raise or lower the signal. Summed up:
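HUVEC, 24 h post-dose; uPAR by ELISA; bidirectional fit vs DMSO baseline.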

Read-out in assay [5]: Vascular endothelial growth factor receptor 2 (Homo sapiens) (UniProt P35968)
The experiment in a line: BSK_4H_VEGFRII: BioMAP Diversity Plus: 4H Assay for Vascular endothelial growth factor receptor 2 (VEGFR2) Biomarker Activity (AID 2283031). As to conditions: primary human endothelial cells (HUVEC); actives raise or lower the signal. In short, it runs like this:
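HUVEC (human primary), 4H system; 24 h post-dose; VEGFRII by ELISA; bidirectional curve fit vs DMSO baseline; gain or loss of signal scored.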

Read-out in assay [6]: Vascular cell adhesion molecule 1 (VCAM1), VCAM1 (gene 7412)
The experiment in a line: BSK_4H_VCAM1: BioMAP Diversity Plus: 4H Assay for Vascular cell adhesion molecule 1 (VCAM1) Biomarker Activity (AID 2283033).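 For outcome: cell-surface VCAM-1 protein measured by ELISA.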 Conditions: primary human endothelial cells (HUVEC); actives raise or lower the signal. Summed up: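 Chemicals are added to primary human umbilical vein endothelial cells. After 24 h, VCAM-1 levels are measured by ELISA. Values come from bidirectional fitting referenced to DMSO.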

Read-out in assay [7]: Interferon-gamma inducible Protein 10 (IP10), CXCL10 (gene 3627)
The experiment in a line: BSK_BE3C_IP10: BioMAP Diversity Plus: BE3C Assay for Interferon-gamma inducible Protein 10 (IP10) Biomarker Activity (AID 2283034). Conditions: primary human bronchial epithelial cells; actives raise or lower the signal. Summed up:
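IP-10 quantified by ELISA serves as the endpoint. Cells: primary human bronchial epithelium, read 24 h after compound addition. Activity is derived by bidirectional fitting with DMSO as negative control.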

Read-out in assay [8]: Monokine induced gamma interferon (MIG), CXCL9 (gene 4283)
Nature of the assay: BSK_BE3C_MIG: BioMAP Diversity Plus: BE3C Assay for Monokine induced gamma interferon (MIG) Biomarker Activity (AID 2283035).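 For outcome: MIG protein measured by ELISA in BE3C cultures after 24 h of dosing.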 Conditions: primary human bronchial epithelial cells; actives raise or lower the signal. In short, it runs like this: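 Dose cells (human primary bronchial epithelial), incubate 24 h, quantify MIG by ELISA, then fit concentration–response in both directions relative to DMSO control.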

Read-out in assay [9]: Transforming growth factor beta 1 (TGFb1), TGFB1 (gene 7040)
The experiment in a line: BSK_BE3C_TGFb1: BioMAP Diversity Plus: BE3C Assay for Transforming growth factor beta 1 (TGFb1) Biomarker Activity (AID 2283036;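 for outcome: TGF-b1 protein level measured by ELISA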). Conditions: primary human bronchial epithelial cells; actives raise or lower the signal. In short, it runs like this: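 Bronchial epithelial primary cells are treated with test chemical, then TGF-b1 is quantified by ELISA after 24 hours. Values derive from bidirectional fitting against DMSO, with cytotoxicity checked by SRB staining in parallel cultures.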

Read-out in assay [10]: Plasminogen activator inhibitor-1 (PAI1), SERPINE1 (gene 5054)
The experiment in a line: BSK_BE3C_PAI1: BioMAP Diversity Plus: BE3C Assay for Plasminogen activator inhibitor-1 (PAI1) Biomarker Activity (AID 2283037). Conditions: primary human bronchial epithelial cells; actives raise or lower the signal. Summed up: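 Values derive from bidirectional fitting against DMSO baseline of PAI-1 levels, measured by ELISA in human bronchial epithelial cells 24 h after compound addition.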

Read-out in assay [11]: urokinase plasminogen activator (uPA), PLAU (gene 5328)
Nature of the assay: BSK_BE3C_uPA: BioMAP Diversity Plus: BE3C Assay for urokinase plasminogen activator (uPA) Biomarker Activity (AID 2283038).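 For outcome: uPA protein level quantified by ELISA in cell cultures; uPA read one day after compound addition.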 Conditions: primary human bronchial epithelial cells; actives raise or lower the signal. Summed up:
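ELISA read-out of uPA in human lung primary bronchial epithelial cultures, 24 h post-dosing. Gain or loss of signal fitted bidirectionally relative to DMSO baseline; cytotoxicity checked in parallel cultures via SRB total protein stain.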

Read-out in assay [12]: Urokinase-type plasminogen activator receptor (uPAR), PLAUR (gene 5329)
Nature of the assay: BSK_BE3C_uPAR: BioMAP Diversity Plus: BE3C Assay for Urokinase-type plasminogen activator receptor (uPAR) Biomarker Activity (AID 2283039).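 For outcome: uPAR protein level measured by ELISA on the cells; cells exposed to compound for one day before measurement.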 Conditions: primary human bronchial epithelial cells; actives raise or lower the signal. In short, it runs like this: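 Steps: dose human primary bronchial epithelial cells, incubate 24 h, measure uPAR by ELISA, then fit gain- or loss-of-signal response bidirectionally relative to DMSO.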

Read-out in assay [13]: Interleukin-6 (IL6), IL6 (gene 3569)
The experiment in a line: BSK_CASM3C_IL6: BioMAP Diversity Plus: CASM3C Assay for Interleukin-6 (IL6) Biomarker Activity for (AID 2283040). As to conditions: primary human coronary artery smooth muscle cells; actives raise or lower the signal.

Read-out in assay [14]: Tissue plasminogen activator (tPA), PLAT (gene 5327)
Nature of the assay: BSK_BE3C_tPA: BioMAP Diversity Plus: BE3C Assay for Tissue plasminogen activator (tPA) Biomarker Activity (AID 2283041).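 For outcome: tPA level quantified by ELISA one day after compound addition.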 Conditions: primary human bronchial epithelial cells; actives raise or lower the signal. In short, it runs like this:
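Gain- or loss-of-signal in tPA, measured by ELISA, derived by bidirectional fitting against DMSO. Cells: human primary bronchial epithelial; read at 24 h after chemical dosing.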

Read-out in assay [15]: Interleukin-8 (IL8), CXCL8 (gene 3576)
The experiment in a line: BSK_CASM3C_IL8: BioMAP Diversity Plus: CASM3C Assay for Interleukin-8 (IL8) Biomarker Activity (AID 2283042).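 Note: IL-8 protein level quantified by ELISA.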 As to conditions: primary human coronary artery smooth muscle cells; actives raise or lower the signal.

Read-out in assay [16]: Human Leukocyte Antigen - DR isotype (HLADR), HLA-DRA (gene 3122)
The experiment in a line: BSK_CASM3C_HLADR: BioMAP Diversity Plus: CASM3C Assay for Human Leukocyte Antigen - DR isotype (HLADR) Biomarker Activity (AID 2283043).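 Note: cell-surface HLA-DR protein level quantified by ELISA.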 As to conditions: primary human coronary artery smooth muscle cells; actives raise or lower the signal.

Read-out in assay [17]: Macrophage colony-stimulating factor (MCSF), CSF1 (gene 1435)
Nature of the assay: BSK_CASM3C_MCSF: BioMAP Diversity Plus: CASM3C Assay for Macrophage colony-stimulating factor (MCSF) Biomarker Activity (AID 2283044).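 Note: M-CSF protein amount quantified by ELISA after 24 h exposure.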 Conditions: primary human coronary artery smooth muscle cells; actives raise or lower the signal.

Read-out in assay [18]: Low-density lipoprotein receptor (LDLR), LDLR (gene 3949)
Nature of the assay: BSK_CASM3C_LDLR: BioMAP Diversity Plus: CASM3C Assay for Low-density lipoprotein receptor (LDLR) Biomarker Activity (AID 2283045).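 Note: LDLR protein level on the cell surface quantified by ELISA.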 Conditions: primary human coronary artery smooth muscle cells; actives raise or lower the signal.

Read-out in assay [19]: Monocyte Chemoattractant Protein-1 (MCP1), CCL2 (gene 6347)
Nature of the assay: BSK_CASM3C_MCP1: BioMAP Diversity Plus: CASM3C Assay for Monocyte Chemoattractant Protein-1 (MCP1) Biomarker Activity (AID 2283046).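 Note: MCP-1 level quantified by ELISA 24 h after dosing.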 Conditions: primary human coronary artery smooth muscle cells; actives raise or lower the signal.

Structures are written as SMILES. Activity calls are given as the source filed them. Rule for the calls: active = hit-call score of the fitted dose curve at least 0.9, where 1 is the maximum; inactive = score below 0.9.

As to `OCC(CO)n1cnc(-c2ccc(F)cc2)c1-c1ccnc(Oc2ccccc2)n1`, the outcome in assay [1], in [2], in assay [4], in assay [5], in assay [6] and in assay [7] was inactive. Besides, the result in assay [8], in [9], in assay [12], in assay [14], in assay [15] and in assay [18] was inactive. In addition, the result in assay [19] was inactive. For the same compound, the AC50 (commonly the midpoint of the concentration-response curve, whichever way the signal moves) in assay [3] was 2.28 µM (active); in assay [10], 1.29 µM (active); in [11], 3.97 µM (active); in [13], 0.654 µM (active); in [16] it was 0.408 µM (active); in [17], 0.759 µM (active).
As to `Cc1ccc(-c2cc(C(F)(F)F)nn2-c2ccc(S(N)(=O)=O)cc2)cc1`, the AC50 was 28 µM (active) in assay [1]; 35.7 µM (active) in [2]; 28.4 µM (active) in [3]; 20 µM (active) in assay [4]; 32.7 µM (active) in [6]; 30.6 µM (active) in assay [7]. The AC50 in assay [8] was 39.1 µM (active); in assay [9] it was 20 µM (active); in assay [10], 36.6 µM (active); in assay [11], 35.9 µM (active); in assay [12] it was 31.6 µM (active); in assay [13] it was 32.9 µM (active). The AC50 in assay [14] is 18.6 µM (active); in assay [15], 32.7 µM (active); in assay [16], 32.4 µM (active); in assay [18], 22.5 µM (active); in [19], 31.5 µM (active). Moreover, the result in assay [5] was inactive.
Take `CC(=O)O`: the outcome in assay [1], in assay [2], in [3], in assay [4], in [5] and in [6] was inactive. Also, the result in assay [7], in assay [8], in assay [9], in assay [10], in [11] and in [12] was inactive. Moreover, the result in [13], in assay [14], in [15], in assay [16], in assay [17] and in assay [18] was inactive. The result in assay [19] was inactive.
Take `Cc1cn([C@H]2C=C[C@@H](CO)O2)c(=O)[nH]c1=O`: the result in [1], in assay [2], in assay [3], in assay [4], in assay [5] and in assay [6] was inactive. Further, the outcome in assay [7], in assay [8], in assay [9], in assay [10], in [11] and in assay [12] was inactive. The outcome in assay [13], in assay [14], in assay [15], in assay [16], in [17] and in assay [18] was inactive. The outcome in assay [19] was inactive.
As to `CC(=O)CC(c1ccccc1)c1c(O)c2ccccc2oc1=O` (configuration not stated), the result in assay [1], in assay [2], in [3], in assay [4], in assay [5] and in [6] was inactive. The outcome in assay [7], in [8], in assay [9], in assay [10], in assay [11] and in assay [12] was inactive. For the same compound, the outcome in [13], in assay [14], in [15], in [16], in assay [17] and in [18] was inactive. Moreover, in assay [19], the result was inactive.
On to `NCCOCCOCCN`, for which the result in assay [1], in assay [2], in assay [3], in assay [4], in assay [5] and in [6] was inactive. Further, the outcome in assay [7], in [8], in [9], in assay [10], in [11] and in [12] was inactive. In addition, the outcome in assay [13], in assay [14], in [15], in [16], in [17] and in assay [18] was inactive. In addition, the outcome in assay [19] was inactive.
Consider `CN(C)CCCN(C)CCCN(C)C`, for which the result in assay [1], in [2], in [3], in assay [4], in assay [5] and in assay [6] was inactive. Further, the outcome in [7], in assay [8], in assay [9], in assay [10], in [11] and in [12] was inactive. In addition, the outcome in [13], in [14], in assay [15], in assay [16], in assay [17] and in assay [18] was inactive. Further, the result in assay [19] was inactive.
